hgDAF12 agonist: H. glycines DAF-12 receptor agonists, primary screen, cell-based, luminescence, HEK293, GAL4 fusion, UAS-luciferase; AID 687014, 2013; activation, % at 6.8 µM; 370,000 tested, 1.8% active; HEK293 GAL4-hgDAF12 UAS-luciferase reporter, agonist luminescence; normalized to butyrate control;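 active = activation above a cutoff set at the mean of all screened compounds plus 3 SD, cut at about 10% in these data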
DAX1 inh-1: DAX1 (NR0B1) inhibitors on StAR promoter, primary screen, cell-based, luminescence, SF-1 (NR5A1), full-length DAX-1; HEK293T StAR-luciferase reporter, SF-1/DAX-1 repression relief; 370,000 tested, 1.1% active; inhibition, % at 6.8 µM;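 active = inhibition above the mean over all tested compounds plus 3 SD, cut at about 3.6% in these data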;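 note: higher inhibition means more luminescence from relief of DAX-1 repression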
DAX1 inh-2: DAX1 (NR0B1) inhibitors, primary screen, cell-based, HEK293, Gal4-DAX1, luciferase luminescence; inhibition, % at 6.75 µM; 340,000 tested, 0.99% active; AID 504766, 2011; HEK293 Gal4-DAX1 luciferase reporter; Nuclear receptor subfamily 0 group B member 1 (Homo sapiens), P51843;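 active = inhibition above the mean over all tested compounds plus 3 SD, cut at about 4.2% in these data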;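 note: inhibition shows as a rise in luminescence from relieved DAX1 repression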
hcDAF12 agonist: H. contortus DAF-12 nuclear receptor activators, primary screen, cell-based, luminescence, HEK293, lit1-tk-luc reporter; activation, % at 6.8 µM; HEK293 hcDAF-12 lit1-tk-luc reporter; 0% DMSO, 100% Δ7-dafachronic acid; 370,000 tested, 1.4% active; AID 652067, 2013;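 active = activation above the mean of all tested compounds plus 3 SD, cut at about 5.5% in these data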
ssDAF12 agonist: S. stercoralis DAF-12 nuclear receptor activators, primary screen, cell-based, luminescence, HEK293, GRIP1 co-expression, lit1-tk-luc; Nuclear hormone receptor DAF-12 (Strongyloides stercoralis); HEK293 ssDAF-12/GRIP1 lit1-tk-luc reporter; % of 3 µM dafachronic acid response; activation, % at 6.8 µM; 370,000 tested, 1% active;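 active = activation above the mean over all tested compounds plus 3 SD, cut at about 0.9% in these data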
DAX1 inh confirm: DAX1 (NR0B1) inhibitors relieving SF-1 repression, confirmation, cell-based, luminescence, HEK293T, full-length DAX-1, SF-1 activated StAR promoter | shares compounds with DAX1 inh-1 | HEK293T StAR-promoter luciferase reporter, SF-1/DAX-1 repression | inhibition, % at 6.8 µM | 2,400 tested, 87% active | AID 652134, 2013;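 active = inhibition above the average of every tested compound plus 3 SD, cut at about 3.8% in these data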
SF1 AF2mut Luc: StAR reporter signal changes without DAX1, counter-screen for DAX1 inhibitor project, cell-based, luminescence, AF-2 mutant SF-1, transactivation | HEK293 StAR-luciferase, SF-1 AF2 mutant | AID 652136, 2013 | inhibition, % at 6.8 µM | shares compounds with DAX1 inh-1 | 2,400 tested, 78% active;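 active = inhibition above the mean of all tested compounds plus 3 SD, cut at about 3% in these data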
LXRb hcDAF ctr: LXR agonists, Gal4 luciferase reporter, confirmation, counter-screen for hcDAF-12 agonist project, cell-based, luminescence, HEK293, H. contortus campaign; shares compounds with hcDAF12 agonist; HEK293 Gal4-LXR tk-luc reporter, 24 h; normalized: DMSO 0%, positive control 100%; 3,400 tested, under 10 active; activation, % at 6.8 µM;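 active = mean percent activation of the reporter above a cutoff set as the average over tested compounds plus their standard deviation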
Target sequence (P55055 whole entry, looked up, the tested form may be a part): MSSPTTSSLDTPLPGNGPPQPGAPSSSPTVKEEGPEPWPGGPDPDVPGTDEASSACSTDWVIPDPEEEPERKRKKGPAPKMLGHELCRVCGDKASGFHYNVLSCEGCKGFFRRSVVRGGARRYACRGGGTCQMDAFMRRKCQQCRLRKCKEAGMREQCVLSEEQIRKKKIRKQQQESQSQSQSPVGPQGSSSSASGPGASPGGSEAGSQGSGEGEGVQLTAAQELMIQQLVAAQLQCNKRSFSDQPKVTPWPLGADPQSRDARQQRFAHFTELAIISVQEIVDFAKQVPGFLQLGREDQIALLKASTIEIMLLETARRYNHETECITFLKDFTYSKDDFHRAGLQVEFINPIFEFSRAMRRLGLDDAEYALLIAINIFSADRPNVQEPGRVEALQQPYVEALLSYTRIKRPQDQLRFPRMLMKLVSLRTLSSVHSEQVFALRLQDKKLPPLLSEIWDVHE
hcDAF12 ag: H. contortus DAF-12 receptor agonists, confirmation, cell-based, luminescence, HEK293, lit1-tk-luc, triplicate; activation, % at 6.8 µM; HEK293 hcDAF-12 lit1-tk-luc reporter; % of Δ7-dafachronic acid response; AID 743032, 2013; shares compounds with hcDAF12 agonist; 3,400 tested, 61% active;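 active = mean activation across triplicate tests above the threshold derived from the earlier primary screen, cut at about 5.5% in these data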
Hits are given with their value; – = inactive; · = no result given. This is a sample that favours compounds with a hit; in the whole collection about 4.1% have one here.

SMILES	hgDAF12 agonist	DAX1 inh-1	DAX1 inh-2	hcDAF12 agonist	ssDAF12 agonist	DAX1 inh confirm	SF1 AF2mut Luc	LXRb hcDAF ctr	hcDAF12 ag
O=C(/C=C/c1cccs1)N1CCc2ccccc21	28	7.3	–	20	3.6	19	8.4	–	21
O=C(O)c1cc(N/N=C/C(Cl)=C/c2ccccc2)ccc1Cl	28	13	–	11	2.2	22	12	–	13
Cc1ccc2oc(C(=O)Nc3cc(C)on3)c(C)c2c1	11	5.5	–	11	2.5	13	8.0	–	14
COc1cccc(C(=O)Nc2nnc(C(C)C)s2)c1	–	4.8	–	6.8	–	9.0	3.1	–	7.3
Cc1ccc(-n2c(SCC(=O)c3ccc(-c4ccccc4)cc3)nnc2-c2ccc(C(C)(C)C)cc2)cc1	–	–	·	–	–	·	·	·	·
COC(=O)C(Cc1c[nH]c2ccccc12)NC(=O)c1ccc2nc[nH]c2c1 (stereo not drawn)	14.0	8.7	4.5	8.3	2.1	12.9	6.0	–	6.9
O=C(/C=C/Nc1ccc(F)cc1F)c1cccs1	20.9	6.1	–	12.0	2.4	8.3	–	–	15.3
CN(C)S(=O)(=O)c1cccc(-c2nn(-c3ccccc3)cc2/C=C(\C#N)c2nc3ccccc3[nH]2)c1	–	–	–	–	–	·	·	·	·
CN(C)CCNC(C(=O)Nc1cccc(C(F)(F)F)c1)c1ccccc1 (stereo not drawn)	–	–	–	–	–	·	·	·	·
COc1ccc(OC)c(-c2nc(C(=O)NC3CCN(Cc4ccccc4)CC3)cc3c2[nH]c2ccccc23)c1	–	–	–	–	–	·	·	·	·
COc1ccc(-c2cn3ccc4ccccc4c3n2)cc1	18.5	7.1	–	23.4	5.2	18.5	9.6	–	23.1
CN(C)S(=O)(=O)c1ccc(Cl)c(NC(=O)COC(=O)CNS(=O)(=O)c2c(F)cccc2F)c1	–	–	–	–	–	·	·	·	·
CC(=O)N1CCc2cc(Br)cc(S(=O)(=O)CCC(=O)N3CCN(c4ccccn4)CC3)c21	–	–	–	–	–	·	·	·	·
CCOC(=O)c1sc(=NC(=O)c2ccccc2Br)n(C)c1C	11.4	7.4	–	12.8	–	9.6	4.2	–	10.1
O=S(=O)(/N=C(/Nc1nc2ccccc2s1)c1ccccc1)c1ccccc1	12	14	–	8.9	1.5	5.0	4.2	–	–
COC(=O)C1=C(C)N(Cc2ccccc2C(F)(F)F)C(=NCc2cc(OC)c(OC)c(OC)c2)NC1c1cccc(F)c1 (stereo not drawn)	–	–	·	–	–	·	·	·	·
COCc1[nH]nc2c1C(c1ccccc1)N(Cc1ccccc1)C2=O (stereo not drawn)	–	–	·	–	–	·	·	·	·
CN(C(=O)c1ccco1)c1nc2c(s1)CCCC2	12	5.1	–	8.6	1.6	16	6.4	–	8.3
Cc1ccsc1C(=O)N/N=C/c1ccc2c(c1)OCO2	15	7.7	–	9.1	–	15	9.4	–	6.6
Cc1ccc(N/C=C/C(=O)c2cccs2)cc1	22.2	8.3	–	10.2	1.4	6.3	–	–	13.7
CCOC(=O)c1c(C)oc2c1c(CN1CCN(CCO)CC1)c(O)c1ccccc12	–	4.8	–	7.1	1.1	4.2	3.7	–	6.8
Cn1c(=NC(=O)COc2ccccc2)sc2ccccc21	13	4.7	4.7	7.9	–	7.5	5.1	–	–
CC1(C(=O)Nc2cccc3ccccc23)CCN1C(=O)Cc1ccccc1Cl (stereo not drawn)	–	–	·	–	–	·	·	·	·
Cc1ccc(NC(=O)c2oc3ccccc3c2C)nc1	13	8.2	–	8.5	3.3	8.4	5.5	–	16
CCCCCCC(=O)NC1CCCCN(Cc2cccc(Cl)c2)C1=O (stereo not drawn)	–	–	·	–	–	·	·	·	·
SMILES	hgDAF12 agonist	DAX1 inh-1	DAX1 inh-2	hcDAF12 agonist	ssDAF12 agonist	DAX1 inh confirm	SF1 AF2mut Luc	LXRb hcDAF ctr	hcDAF12 ag
CC(C)CC(=O)Nc1nnc(-c2ccco2)s1	–	–	–	–	–	·	·	·	·
Cn1cccc1C(=O)OCc1csc(-c2ccccc2)n1	15.5	5.3	–	15.7	3.1	14.2	8.0	–	16.9
c1ccc(-c2ccccn2)nc1	–	–	–	–	–	·	·	·	·
CCCn1cnnc1CNC(=O)[C@@H](Cc1ccccc1)NC(=O)[C@H]1O[C@@H](n2ccc(=O)[nH]c2=O)[C@H](O)[C@@H]1O	–	–	·	–	–	·	·	·	·
CC(C)(C)NC(=O)NC(=O)COc1ccc(Br)cc1Br	17	7.5	–	6.6	–	18	6.0	–	9.5
Cc1ccccc1C(=O)N[C@H](C(=O)N1CCC[C@H]1C(=O)NCCc1ccccc1Cl)c1ccccc1	–	–	·	–	–	·	·	·	·
Cn1nnnc1SCC(=O)Nc1ccccc1N1CCOCC1	–	–	–	–	–	·	·	·	·
COc1ccccc1NC(=S)N/N=C/c1cccc(C)c1	–	–	–	–	–	·	·	·	·
COc1ccc(NC(=O)c2oc3ccccc3c2C)cn1	–	6.4	–	11	1.1	6.1	6.2	–	9.8
COC(=O)c1ccc2nc(-c3ccc4c(c3)OCO4)cn2c1	17.2	10.3	–	7.1	1.7	8.9	–	–	6.4
COC(=O)[C@]12CCCCC=C1N(Cc1ccc(Cl)cc1Cl)C(=O)[C@H](CC(=O)NCc1ccc(OC)c(OC)c1)C2	–	–	·	–	–	·	·	·	·
Cc1ccc(/C=N/Nc2ccc(Cl)c(C(=O)O)c2)s1	22	6.7	–	19	4.1	12	9.1	–	12
Cc1ccc(-c2noc(-c3ccccc3Br)n2)cc1	14.1	5.5	4.2	16.1	2.9	16.1	7.8	–	21.0
CCc1nnc(NC(=O)/C=C/c2ccco2)s1	–	–	–	–	–	·	·	·	·
Cc1cc(C)c(NC(=O)CCCC(=O)O)c(Cl)c1	–	–	–	–	–	·	·	·	·
O=C1c2ccccc2C(=O)C1c1ccc2ccccc2n1	20	5.8	4.2	24	4.4	–	–	–	21
